The source of these data is PubChem BioAssay (NCATS).

SMILES strings stand for the structures. Results filed as inconclusive are left out. Unmarked numbers belong to inactive results. The source made the active and inactive calls. Calls follow the shape of the dose curve; as a rule, active = well fitted curve in the direction sought with a large enough effect; inconclusive = small, poorly fitted or top-dose-only effect, or another doubt; inactive = no such curve, though single readings can be large; an effect the other way counts as inactive or inconclusive.

Rap guanine nucleotide exchange factor 3 (Homo sapiens), sequence (O95398 whole entry, looked up): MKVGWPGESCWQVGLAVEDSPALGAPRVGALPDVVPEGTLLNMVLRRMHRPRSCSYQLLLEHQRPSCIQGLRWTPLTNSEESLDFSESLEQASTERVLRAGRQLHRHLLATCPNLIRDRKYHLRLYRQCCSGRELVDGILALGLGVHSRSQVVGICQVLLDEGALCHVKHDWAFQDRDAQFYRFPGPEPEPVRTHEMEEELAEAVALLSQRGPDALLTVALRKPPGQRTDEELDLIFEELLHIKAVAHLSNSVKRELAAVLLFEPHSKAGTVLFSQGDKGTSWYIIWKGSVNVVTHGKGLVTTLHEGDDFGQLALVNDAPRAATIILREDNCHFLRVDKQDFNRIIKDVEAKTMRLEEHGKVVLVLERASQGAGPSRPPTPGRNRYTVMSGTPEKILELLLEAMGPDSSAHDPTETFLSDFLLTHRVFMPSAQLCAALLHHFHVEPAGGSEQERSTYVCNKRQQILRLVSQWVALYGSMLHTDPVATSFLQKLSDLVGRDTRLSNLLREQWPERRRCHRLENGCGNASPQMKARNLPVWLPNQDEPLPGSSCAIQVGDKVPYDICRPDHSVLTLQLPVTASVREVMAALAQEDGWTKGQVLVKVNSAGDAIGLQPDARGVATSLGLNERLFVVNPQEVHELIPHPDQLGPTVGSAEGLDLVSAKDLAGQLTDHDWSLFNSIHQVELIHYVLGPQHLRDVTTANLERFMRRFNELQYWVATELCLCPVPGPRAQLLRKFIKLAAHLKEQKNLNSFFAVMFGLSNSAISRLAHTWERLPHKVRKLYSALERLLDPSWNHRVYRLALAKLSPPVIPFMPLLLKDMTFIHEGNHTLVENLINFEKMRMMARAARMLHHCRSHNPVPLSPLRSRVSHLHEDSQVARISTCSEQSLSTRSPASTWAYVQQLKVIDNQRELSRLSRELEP

System in one test: not listed separately
The test can be described thus: HepG2 cells viability qHTS for Zika virus inhibitors (AID 1347168). Also: potency is read from the fitted curve at half-maximal effect. As to activity change, negative = cytotoxicity: % is scaled to controls: 0 for no effect and ±100 for the full control effect. The following applies: Zika counter-screen; series mostly up to 45.9 µM; activity change, negative = cytotoxicity: at the top concentration. The method, boiled down:
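qHTS titration; 24-48 h compound exposure, 37 degrees C/5% CO2; DMEM, 4% FBS; CellTiter Glo ATP luminescence.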
Consider `C=NC(C(=O)N[C@H]1C(=O)N2C1SC(C)(C)C2C(=O)O)c1ccccc1` (some centres not stated), for which the “activity change, negative = cytotoxicity” value was 3.38%.

As to `CCOc1nc2cccc(C(=O)OC(C)OC(=O)OC3CCCCC3)c2n1Cc1ccc(-c2ccccc2-c2nn[nH]n2)cc1` (configuration not stated), the “activity change, negative = cytotoxicity” value is -9.5%. Still for that read-out and setting: to `CC(C)=CCCC1(C)C=Cc2c(O)c3c(c(CC=C(C)C)c2O1)OC12C(=CCCC1C(C)(C)O[C@@]2(C/C=C(\C)C(=O)O)C(=O)O)C3=O` (some centres not stated) belongs 13.9%; to `O=C(O)c1cc(NCc2cc(O)ccc2O)ccc1O`, 12.6%; to `CN(C)[C@@H]1C(=O)C(C(=O)NCN2CCCC2)=C(O)[C@@]2(O)C(=O)C3=C(O)c4c(O)cccc4[C@@](C)(O)[C@H]3C[C@@H]12`, -10.3%.

As for `Cc1cc(C)cc(C(=O)N(C)[C@H](Cc2ccc(-c3ccccc3)cc2)C(=O)N[C@@H](Cc2c[nH]c3ccccc23)C(=O)O)c1`, the “activity change, negative = cytotoxicity” value is 0.265%. On the same count and under the same terms, under `CCCCc1nn(-c2ccccc2C(F)(F)F)c(=O)n1Cc1ccc(-c2ccccc2S(=O)(=O)NC(=O)c2sccc2C)cc1` stands 4.94%.

For `Cc1c(-c2ccc(O)cc2)nn(-c2ccc(O)cc2)c1-c1ccc(OCCN2CCCCC2)cc1`, the Potency is 29.4 µM (active).

System in the next test: not listed separately
In words: Tertiary RLuc qRT-PCR qHTS assay for Zika virus inhibitors (AID 1347169). Also: nearly all actives have a fitted effect of over 55% in size. Also: potency is read from the fitted curve at half-maximal effect. As to activity change, negative = inhibition: top concentration of the series differs between compounds; % is scaled to controls: 0 for no effect and ±100 for the full control effect. The following applies: infected Vero cells, reporter luminescence, 48-72 h; series mostly up to 1.74 µM; activity change, negative = inhibition: at the top concentration. A digest of the protocol:
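Orthogonal cell-based readout: luminescence measured 1-1.5 hrs after adding live-cell Renilla substrate to Vero cells that had been infected with ZIKV-RLuc (MOI 1-2) post-compound, incubated 48-72 hrs at 37 degrees C.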
Background: Real-time PCR tracks product formation cycle by cycle.
As for `O=S(=O)(N[C@H]1CO[C@H]2[C@@H]1OC[C@@H]2n1nnnc1-c1ccc2c(c1)OCO2)c1ccc2ccccc2c1`, the “activity change, negative = inhibition” value is -75.9% [at 45.9 µM]. On to `C=NC(C(=O)N[C@H]1C(=O)N2C1SC(C)(C)C2C(=O)O)c1ccccc1` (some centres not stated), for which the “activity change, negative = inhibition” value was 0.911% [at 45.9 µM]. With `CCOc1nc2cccc(C(=O)OC(C)OC(=O)OC3CCCCC3)c2n1Cc1ccc(-c2ccccc2-c2nn[nH]n2)cc1` (configuration not stated), the Potency was 14.7 µM (active). On to `O=C(Nc1ccc(Oc2ccccc2)cc1)O[C@@H]1CO[C@H]2[C@@H]1OC[C@@H]2n1nnnc1-c1ccc(-c2ccccc2)cc1`, for which the “activity change, negative = inhibition” value was -25.6% [at 45.9 µM]. In the case of `Clc1ccc(-c2nn3c(COc4cccc(OCc5nnc6sc(-c7ccc(Cl)cc7)nn56)c4)nnc3s2)cc1`, the “activity change, negative = inhibition” value is -51.5% [at 45.9 µM]. On to `O=C(O)c1cc(NCc2cc(O)ccc2O)ccc1O`, for which the “activity change, negative = inhibition” value was -12.3% [at 45.9 µM]. In the case of `O=C(O)c1cccc(-c2cc(C(F)(F)F)ccc2Cl)c1`, the “activity change, negative = inhibition” value was -18.2% [at 45.9 µM]. Consider `N#Cc1ccccc1S(=O)(=O)N[C@H]1CO[C@H]2[C@@H]1OC[C@H]2OC(=O)Nc1ccc(Oc2ccccc2)cc1`, for which the Potency is 7.39 µM (active).

As for `Clc1nc2n[nH]nc2nc1Cl`, the “activity change, negative = inhibition” value is -42.9% [at 45.9 µM]. On the same count and under the same terms, to `C[C@@H](NC(=O)c1ccc(Cl)cc1)c1c(-c2ccc(F)cc2)noc1C(=O)O` belongs -28.7% [at 89.2 µM]; to `C[S+](=O)([O-])c1ccc(OCC2CN(Cc3ccccc3)C(=O)c3c(ccnc3-c3ccc(OCC(=O)O)cc3)O2)cc1` (configuration not stated), -39% [at 45.9 µM].

With `N#Cc1ccc(OCC2CN(Cc3cccc(C(F)(F)F)c3)C(=O)c3c(ccnc3-c3ccc(OCC(=O)O)cc3)O2)cc1` (configuration not stated), the “activity change, negative = inhibition” value was 20% [at 45.9 µM].

As for `Clc1cc(OCc2nnc3sc(Cc4ccccc4)nn23)c(Cl)cc1OCc1nnc2sc(Cc3ccccc3)nn12`, the “activity change, negative = inhibition” value was -48.4% [at 45.9 µM].

Take `O=C(OCc1cc(=O)n2nc(C3CC3)sc2n1)c1cccc(NC(=O)c2ccccc2Cl)c1`: the “activity change, negative = inhibition” value was 39.7%.

On to `CCOC(=O)c1ccc(NC(=O)CSc2nc(-c3cccs3)cc(C(F)(F)F)c2C#N)cc1`, for which the “activity change, negative = inhibition” value is 27.9% [at 14.8 µM]. In the case of `COc1cc(O)c2c(=O)cc(-c3ccc(OC)c(-c4c(O)cc(O)c5c(=O)cc(-c6ccc(O)cc6)oc45)c3)oc2c1`, the Potency is 16.5 µM (active). With `Cc1cccc(OCC(=O)Nc2ccc(C(=O)OCc3cc(=O)n4nc(C5CC5)sc4n3)cc2)c1`, the “activity change, negative = inhibition” value was 2.83% [at 14.8 µM].

Take `COc1ccccc1-c1ccnc(N[C@H]2CO[C@H]3[C@@H]2OC[C@@H]3NS(=O)(=O)c2ccc3ccccc3c2)n1`: the Potency is 16.5 µM (active). Consider `Cc1ccc(-c2nnc(Nc3ccc(O)cc3)c3ccccc23)cc1S(=O)(=O)NC(C)(C)CO`, for which the “activity change, negative = inhibition” value was 47.2% [at 14.8 µM]. For the compound `O=C(OCC#CCSc1nnc(-c2ccc(Cl)cc2)o1)c1ccc(F)cc1`, the “activity change, negative = inhibition” value was -47.8% [at 45.9 µM].

System in another test: not listed separately
In words: Primary qHTS for small molecule stabilizers of the endoplasmic reticulum resident proteome: Secreted ER Calcium Modulated Protein (SERCaMP) assay (AID 1508630). Also: % is scaled to controls: 0 for no effect and ±100 for the full control effect. The following applies: SH-SY5Y GLuc-SERCaMP (Gaussia luciferase released on ER calcium loss) secretion, thapsigargin, luminescence; series mostly up to 38.4 µM; activity change, negative = inhibition: at the top concentration. A digest of the protocol:
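The SH-SY5Y reporter protocol was run at 3 concentrations up to 38.3 uM (primary) or 11 concentrations (follow-up): 16 h compound, 100 nM thapsigargin for 4 h, then extracellular luciferase luminescence.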
A general note: Quantitative high-throughput screening tests each substance at several concentrations.
As to `C=NC(C(=O)N[C@H]1C(=O)N2C1SC(C)(C)C2C(=O)O)c1ccccc1` (some centres not stated), the “activity change, negative = inhibition” value is -29.9%.

For the compound `CCOc1nc2cccc(C(=O)OC(C)OC(=O)OC3CCCCC3)c2n1Cc1ccc(-c2ccccc2-c2nn[nH]n2)cc1` (configuration not stated), the “activity change, negative = inhibition” value was 21.9%. Consider `CC(C)=CCCC1(C)C=Cc2c(O)c3c(c(CC=C(C)C)c2O1)OC12C(=CCCC1C(C)(C)O[C@@]2(C/C=C(\C)C(=O)O)C(=O)O)C3=O` (some centres not stated), for which the “activity change, negative = inhibition” value was 20%. `CN(C)[C@@H]1C(=O)C(C(=O)NCN2CCCC2)=C(O)[C@@]2(O)C(=O)C3=C(O)c4c(O)cccc4[C@@](C)(O)[C@H]3C[C@@H]12`: the “activity change, negative = inhibition” value is -1.69%. Turning to `CCCCc1nn(-c2ccccc2C(F)(F)F)c(=O)n1Cc1ccc(-c2ccccc2S(=O)(=O)NC(=O)c2sccc2C)cc1`, the “activity change, negative = inhibition” value is -21.5%. On the same count and under the same terms, under `CO[C@H]1C[C@@H](O[C@@H]2/C(C)=C/C[C@@H]3C[C@@H](C[C@]4(CC[C@H](C)[C@@H](C5CCCCC5)O4)O3)OC(=O)[C@@H]3C=C(C)/C(=N/O)[C@H]4OC/C(=C\C=C\[C@@H]2C)[C@]43O)O[C@@H](C)[C@H]1O` stands -1.33%.

The next test addresses Rap guanine nucleotide exchange factor 3 (Homo sapiens) (UniProt O95398). The test can be described thus: Confirmatory qHTS for agonist of cAMP-regulated guanine nucleotide exchange factor 3 (EPAC1) (AID 1645881).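 Also: EPAC1 catalysed release of BODIPY-GDP from Rap1B seen as fluorescence loss; nearly all actives have a fitted effect of over 75% in size.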 The following applies: EPAC1 Rap1B BODIPY-GDP exchange fluorescence, 100% = cAMP control response; series mostly up to 154 µM; activation: at the top concentration.
For the compound `CCOc1nc2cccc(C(=O)OC(C)OC(=O)OC3CCCCC3)c2n1Cc1ccc(-c2ccccc2-c2nn[nH]n2)cc1` (configuration not stated), the “activation” value was -3.29%. For the compound `CC(C)=CCCC1(C)C=Cc2c(O)c3c(c(CC=C(C)C)c2O1)OC12C(=CCCC1C(C)(C)O[C@@]2(C/C=C(\C)C(=O)O)C(=O)O)C3=O` (some centres not stated), the “activation” value is -21.8%. Take `Cc1cc(C)cc(C(=O)N(C)[C@H](Cc2ccc(-c3ccccc3)cc2)C(=O)N[C@@H](Cc2c[nH]c3ccccc23)C(=O)O)c1`: the “activation” value is -10.4%.
